Reference: PubChem BioAssay (NCATS)
Inconclusive results are not listed. Entries that show only a call come without a potency. The source made the active and inactive calls. Unless noted, calls follow the shape of the dose curve; as a rule, active = well fitted inhibition curve with a large enough effect; inconclusive = small, poorly fitted or top-dose-only effect; inactive = no such curve, though single readings can be large or run the other way.

tested on: not listed separately; assay: NS1 protein of Zika virus - qHTS assay to identify small molecule inhibitors in human HEK 293 cells (AID 1347053); settings: HEK293 ZIKV MR766 infection, NS1 TR-FRET, 24 h; series mostly up to 46.1 µM; also: nearly all actives have a fitted effect of over 55% in size; also: potency is read from the fitted curve at half-maximal effect
Procedure, shortened: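 Readout was TR-FRET using paired anti-NS1 antibodies after 24 h infection of HEK 293 cells with ZIKV MR766 (MOI = 0.5). Compound preceded virus by 1 h; reduced signal reflects lower NS1 expression.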

SMILES	Potency
CCn1c(-c2nonc2N)nc2cnc(Oc3cccc(NC(=O)c4ccc(OCCN5CCOCC5)cc4)c3)cc21	14.8 µM (active)
COCCNCCCn1c(C(=O)CF)c(-c2ccc(C)cc2)c2c(N)ncnc21	inactive
Clc1ccc(Nc2nnc(Cc3ccncc3)c3ccccc23)cc1	inactive
COc1ccccc1-c1cccc(-c2c(O)c3cc(C#N)c(Cl)cc3[nH]c2=O)c1	inactive
CCOc1ccn(-c2ccc(F)cc2)c(=O)c1C(=O)Nc1ccc(Oc2ccnc(N)c2Cl)c(F)c1	inactive
CNC(=O)c1ccc(N2C(=S)N(c3ccc(C#N)c(C(F)(F)F)c3)C(=O)C2(C)C)cc1F	inactive
O=C(Nc1ccc(F)c(C(F)(F)F)c1)Nc1nnc(-c2ccncc2)s1	inactive
C[C@@H]1CN(Cc2ccc(F)cc2)[C@@H](C)CN1C(=O)c1cc2c(C(=O)C(=O)N(C)C)cn(C)c2cc1Cl	inactive
CCCc1nn(C)c2c(=O)[nH]c(-c3cc(S(=O)(=O)N4CCN(C)CC4)ccc3OCC)nc12	inactive
Cn1cc(-c2ccc3nnc(C(F)(F)c4ccc5ncccc5c4)n3n2)cn1	inactive
C[C@]1(c2nc3c(C(N)=O)cccc3[nH]2)CCCN1	inactive
CNCc1ccc(-c2[nH]c3cc(F)cc4c3c2CCNC4=O)cc1	inactive
N#Cc1ccc(C(c2ccc(C#N)cc2)n2cncn2)cc1	inactive
COc1ccccc1[C@H](c1cccc2ccccc12)[C@@](C)(C#N)C(=O)N1CCC(c2cccc(C(F)(F)F)c2)CC1	inactive
CCN(CC)CCCC(C)Nc1nc(C)cc(Nc2ccc3nc(C)cc(N)c3c2)n1 (configuration not stated)	inactive
Cc1ccc(-n2nc(C(C)(C)C)cc2NC(=O)Nc2ccc(OCCN3CCOCC3)c3ccccc23)cc1	inactive
CCC(C)(C)C(=O)O[C@H]1C[C@@H](C)C=C2C=C[C@H](C)[C@H](CC[C@@H]3C[C@@H](O)CC(=O)O3)[C@H]21	inactive
NC(=O)c1ccc(I)c([N+](=O)[O-])c1	inactive
COc1ccc(CC2=NN3C([C@@H](CCc4ccccc4)[C@@H](C)O)=NC(C)C3C(=O)N2)cc1OC (some centres not stated)	inactive
O=S(=O)(N=Cc1c(O)ccc2ccccc12)c1cccs1	inactive
COc1cc2c(cc1OC)CN(CCc1ccc(NC(=O)c3cccc4c(=O)c5cccc(OC)c5[nH]c34)cc1)CC2	inactive

target: Tyrosine-protein phosphatase non-receptor type substrate 1 (Homo sapiens) + Leukocyte surface antigen CD47 (Homo sapiens) (UniProt P78324+Q08722); assay: CD47-SIRPalpha protein protein interaction - LANCE assay qHTS validation (AID 1347057; active = well fitted curve in the direction sought with a large enough effect in the signal ratio, with a control signal flat, not every such curve was filed as active; the % refers to the signal ratio); settings: Recombinant CD47-His / biotin-SIRPalpha, TR-FRET ratio; series mostly up to 38.3 µM
Sequence (P78324 whole entry, looked up, the tested form may be a part): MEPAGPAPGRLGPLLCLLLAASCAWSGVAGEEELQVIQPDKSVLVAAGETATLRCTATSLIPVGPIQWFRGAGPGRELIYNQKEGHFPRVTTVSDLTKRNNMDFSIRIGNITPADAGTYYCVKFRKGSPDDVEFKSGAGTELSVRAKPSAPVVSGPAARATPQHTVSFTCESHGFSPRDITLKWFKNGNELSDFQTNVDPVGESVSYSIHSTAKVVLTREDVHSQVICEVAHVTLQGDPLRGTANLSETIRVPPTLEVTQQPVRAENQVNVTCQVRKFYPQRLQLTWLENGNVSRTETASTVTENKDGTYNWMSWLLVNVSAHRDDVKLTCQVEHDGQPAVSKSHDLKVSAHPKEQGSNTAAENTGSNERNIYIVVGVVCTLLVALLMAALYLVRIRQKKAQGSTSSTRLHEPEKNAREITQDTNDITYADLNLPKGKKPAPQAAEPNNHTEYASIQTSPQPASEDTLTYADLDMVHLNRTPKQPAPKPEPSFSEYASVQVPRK
Sequence (Q08722 whole entry, looked up, the tested form may be a part): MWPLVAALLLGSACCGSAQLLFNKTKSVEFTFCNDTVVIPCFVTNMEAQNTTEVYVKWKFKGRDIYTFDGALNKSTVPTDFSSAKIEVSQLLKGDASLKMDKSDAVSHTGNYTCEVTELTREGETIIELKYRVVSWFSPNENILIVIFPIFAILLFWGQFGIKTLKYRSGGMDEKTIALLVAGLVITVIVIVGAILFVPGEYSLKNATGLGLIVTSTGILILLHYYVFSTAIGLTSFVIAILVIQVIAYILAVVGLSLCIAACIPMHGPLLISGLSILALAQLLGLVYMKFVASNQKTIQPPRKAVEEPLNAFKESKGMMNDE
Procedure, shortened: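 Inhibition of soluble CD47/SIRPalpha ectodomain association by titrated compounds, measured as 665/615 nm time-resolved FRET ratio after sequential 30 min room-temperature incubations.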

SMILES	outcome
Cc1oncc1C(=O)Nc1ccc(C(F)(F)F)cc1	inactive
CC(C)C[C@H](NC(=O)[C@@H](O)[C@H](N)Cc1ccccc1)C(=O)O	inactive
CS(=O)(=O)c1cccc(CNc2nc(Nc3ccc4c(c3)CCC(=O)N4)ncc2C(F)(F)F)c1	inactive
CC(C)(Sc1ccc(CCN(CCCCC2CCCCC2)C(=O)NC2CCCCC2)cc1)C(=O)O	inactive
Cc1cc2c(C(C)C)c(O)c(O)c(C=O)c2c(O)c1-c1c(C)cc2c(C(C)C)c(O)c(O)c(C=O)c2c1O	inactive
CCCc1nn(C)c2c(=O)[nH]c(-c3cc(S(=O)(=O)N4CCN(C)CC4)ccc3OCC)nc12	inactive
